# Screening results (PubChem BioAssay)
# TDP1 cell CPT = qHTS for Inhibitors of human tyrosyl-DNA phosphodiesterase 1 (TDP1): qHTS in cells in presence of CPT; chicken DT40 Tdp1-/-;hTDP1 cells + 20 nM CPT, ATP luminescence, 48 h; Potency, µM (doses to about 46.2 µM), for the others: at the highest dose activity change, negative = growth inhibition, hits mostly inhibitors; 12% of 420,000 active; also: potency is read from the fitted curve at half-maximal effect; % is scaled to controls: 0 for no effect and ±100 for the full control effect; nearly all actives have a fitted effect of over 55% in size
#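 Cell growth measured by CellTiter-Glo luminescence after a minimum 48 h, 37 C compound exposure with 20 nM CPT in Tdp1-knockout DT40 cells stably expressing hTDP1, seeded 400/well; qHTS titration format.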
# TGFb inhibitor = qHTS for Inhibitors of TGF-b; AID 588855, 2011; Potency, µM (top dose mostly 46.1 µM), without a hit: at the top dose activity, negative = inhibition, most hits filed as inhibitors; 1.2% of 410,000 active; HepG2 CAGA-GFP TGF-b/SMAD3 reporter, GFP fluorescence, 18 h; TGF-beta stimulated, 500 pg/mL final; also: potency is read from the fitted curve at half-maximal effect; % is scaled to controls: 0 for no effect and ±100 for the full control effect; nearly all actives have a fitted effect of over 65% in size
#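 HEPG2 CAGA-GFP cells (1000/well, DMEM with 1% FBS) were pre-incubated 2 h at 37 degrees C, given compound by pin tool, then stimulated with TGF-beta at 500 pg/mL final for 18 h before per-cell GFP fluorescence imaging.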
# DT40 TDP1 no CPT = qHTS for Inhibitors of human tyrosyl-DNA phosphodiesterase 1 (TDP1): qHTS in cells in absence of CPT; DT40 Tdp1-/- hTDP1 cells, no CPT, ATP luminescence, 48 h; Potency, µM (titrated, usually from 46.2 µM), inactives show at the highest dose activity change, negative = growth inhibition, most hits filed as inhibitors; 15% of 420,000 active; also: potency is read from the fitted curve at half-maximal effect; % is scaled to controls: 0 for no effect and ±100 for the full control effect; nearly all actives have a fitted effect of over 55% in size
#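 Stably hTDP1-transfected Tdp1-null chicken DT40 cells were treated with library compounds minus camptothecin and grown for at least 48 hr at 37 °C, after which cellular ATP was quantified by luminescence.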
# HepG2 viability = qHTS for Inhibitors of TGF-b: Cytotox Counterscreen; 0.76% of 410,000 active; HepG2 CAGA-GFP viability, ATP luminescence, 18 h; Potency, µM (highest dose often 46.1 µM), inactives show at the highest dose activity change, negative = cytotoxicity, usual class: cytotoxic; also: potency is read from the fitted curve at half-maximal effect
#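 CellTiter-Glo luminescence gave cytotoxicity after 18 hours at 37 degrees C. The cells were HepG2 CAGA-GFP in 1% FBS DMEM, stimulated with 500 pg/mL TGF-beta after compound addition. %Activity was normalised to no-cell wells (complete cell-killing) and DMSO (no toxicity), and curves were fitted and classified.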
# IL1B secr inh = qHTS for Inhibitors of Inflammasome Signaling: IL-1-beta AlphaLISA Primary Screen | AID 743279, 2014 | activity change, % at 57.5 µM | 4.7% of 360,000 active | THP-1 LPS/ATP IL-1B secretion, AlphaLISA, 16 h; stronger effect = lower value; in the data active = activity change below about -50%; inconclusive = mostly about -30% to -49%; also: % is scaled to controls: 0 for no effect and ±100 for the full control effect
#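 THP-1 cells pretreated 1 hr with compounds (up to 57.5 uM final), then stimulated with LPS (250 ng/mL final) plus ATP (1.25 mM final); secreted IL-1B measured by AlphaLISA after 16 hr, decreased signal indicating inhibition.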
# TDP1 block = qHTS Assay for Inhibitors of Tyrosyl-DNA Phosphodiesterase (TDP1); Tyrosyl-DNA phosphodiesterase 1 (Homo sapiens), Q9NUW8; recombinant TDP1, AlphaScreen DNA substrate cleavage; Potency, µM (top dose mostly 130 µM), without a hit: at the top dose activity change, negative = inhibition, actives largely listed as inhibitors; 0.28% of 350,000 active; AID 485290, 2010; also: potency is read from the fitted curve at half-maximal effect; % is scaled to controls: 0 for no effect and ±100 for the full control effect; nearly all actives have a fitted effect of over 40% in size
# Target sequence (Q9NUW8 whole entry, looked up): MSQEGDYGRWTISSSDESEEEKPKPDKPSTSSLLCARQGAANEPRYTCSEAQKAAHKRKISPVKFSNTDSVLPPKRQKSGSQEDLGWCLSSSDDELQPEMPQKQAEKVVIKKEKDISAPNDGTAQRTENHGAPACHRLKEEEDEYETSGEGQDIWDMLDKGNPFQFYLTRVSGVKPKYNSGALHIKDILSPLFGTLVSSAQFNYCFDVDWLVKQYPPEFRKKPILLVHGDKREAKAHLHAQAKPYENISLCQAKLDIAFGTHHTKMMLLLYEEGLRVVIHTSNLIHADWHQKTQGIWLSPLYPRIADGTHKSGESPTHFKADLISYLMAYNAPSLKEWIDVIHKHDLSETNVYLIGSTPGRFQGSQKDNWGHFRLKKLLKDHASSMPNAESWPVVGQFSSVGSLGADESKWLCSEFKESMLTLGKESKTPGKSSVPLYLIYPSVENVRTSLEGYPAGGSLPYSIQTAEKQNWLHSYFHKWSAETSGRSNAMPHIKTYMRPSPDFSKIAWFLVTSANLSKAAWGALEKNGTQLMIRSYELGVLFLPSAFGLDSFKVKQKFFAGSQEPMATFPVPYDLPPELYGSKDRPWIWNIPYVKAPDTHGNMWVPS
#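 E. coli-derived human Tdp1, 1 nM final. Cpd preinc 15 min RT; substrate 15 nM final, 5 min RT; AS bead mix 10 ug/ml final, 10 min RT. Signal loss = tyrosine-FITC cleavage. No-enzyme wells = max signal.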
# An asterisk follows results filed as active; ? = inconclusive; . = not tested or not shown; [ ] = remark or other dose. Hits are enriched below; roughly 18% of the tested compounds scored in any of these assays. Unless noted, calls follow the shape of the dose curve; as a rule, active = well fitted curve in the direction sought with a large enough effect; inconclusive = small, poorly fitted or top-dose-only effect, or another doubt; inactive = no such curve, though single readings can be large; an effect the other way counts as inactive or inconclusive.
SMILES,TDP1 cell CPT,TGFb inhibitor,DT40 TDP1 no CPT,HepG2 viability,IL1B secr inh,TDP1 block
COC(=O)CCc1cccc(CCC(=O)OC)c1,7.0%,-22.3%,-1.6%,-3.9%,0.0,.
Cc1nc(C(F)(F)F)c(C(=O)N=CN(C)C)s1,-2.1%,-11.6%,-8.0%,-2.1%,-3.0,-2.7%
CCCc1nc(SCC(=O)N2CCC(C)CC2)c2c(=O)n(C)c(=O)n(C)c2n1,16.4µM*,-16.3%,11.6µM*,-28.0%,?,-1.9%
Cc1ccccc1OCC(=O)Nc1ccc2c(c1)n(C)c(=O)n2C,?,11.2%,14.6µM*,-18.9%,-24.4,-7.5%
CC[C@H](C)[C@@H](NC(=O)O[C@@H]1C(=O)c2ccc(OC)cc2O[C@H]1c1cccc(C(F)(F)F)c1)C(=O)OC,.,.,.,.,.,4.4%
COc1ccc(CC(=O)Nc2ccc(-c3noc(-c4ccccc4OC)n3)cc2)cc1,?,-13.3%,?,-44.1%,-62.5*,-2.2%
COc1ccc(-c2oc3ncn(CCN4CCOCC4)c(=N)c3c2-c2ccc(OC)cc2)cc1,16.4µM*,?,13µM*,-50.5%,-53.4*,0.0%
O=C(Nc1nc2ccc3ccccc3c2s1)c1ccc(N2CCCCC2)c([N+](=O)[O-])c1,?,4.2%,?,2.1%,-13.7,4.4%
O=C(NCCCn1cccn1)c1cc(COc2ccc(F)cc2Cl)on1,-23.3%,-28.0%,-8.0%,-0.3%,23.4,.
CC(C)(C)[C@H]1COC(=O)[C@H](NC(=O)OCC2c3ccccc3-c3ccccc32)C/C=C\C[C@@H](CC(=O)N(CCO)Cc2ccccc2)C(=O)N1,9.2µM*,?,23.1µM*,-11.2%,-27.1,1.6%
COc1ccc(-c2sc(Nc3ccccc3)n[n+]2-c2ccc(F)cc2)c(C)c1C,7.31µM*,?,10.3µM*,-35.2%,-11.4,.
CC(=O)C1CCC2C3CC=C4CC(SC(=N)N)CCC4(C)C3CCC12C (stereo unspecified),13µM*,?,8.2µM*,-78.0%,-102.7*,.
O=C(NCc1ccc2c(c1)OCO2)c1cc(-c2ccccn2)nc2ccccc12,-27.5%,-4.9%,?,-21.3%,-81.9*,2.9%
Cc1c(C=O)c2ccccc2n1CCOc1ccccc1F,23.1µM*,?,10.3µM*,-7.6%,13.3,.
CCc1ccc(NC(=O)c2cc3c(C)nc4ccccc4c3o2)cc1,18.4µM*,?,16.4µM*,-23.5%,-139.1*,2.3%
CC(=O)CC1(O)C(=O)N(Cc2ccccc2)c2ccccc21 (stereo unspecified),?,-2.8%,?,-10.0%,13.5,0.0%
COc1ccccc1CNC(=O)CCc1c(C)c2ccc(OC)c(C)c2oc1=O,?,7.9%,-22.7%,2.7%,.,7.4%
Cc1cccc(CSCCNC(=O)C2CCN(S(=O)(=O)Cc3ccccc3)CC2)c1,-13.4%,-12.0%,-8.1%,-28.0%,.,8.6%
CNS(=O)(=O)c1cccc(C(=O)OCC(=O)Nc2ccc(OC)cc2[N+](=O)[O-])c1,32.6µM*,7.3%,6.51µM*,21.6%,7.1,-2.5%
CC[C@H](C)[C@H](NC(=O)CNC(=O)[C@H](CCCNC(=N)N)NC(=O)[C@H](CO)NC(=O)[C@H](C)NC(=O)[C@H](Cc1ccc(O)cc1)NC(=O)[C@H](Cc1c[nH]c2ccccc12)NC(=O)[C@H](C)NC(=O)[C@@H]1CCCN1C(=O)[C@H](CC(N)=O)NC(=O)[C@@H](NC(=O)[C@H](CC(=O)O)NC(=O)[C@@H]1CCCN1C(=O)[C@@H](N)[C@@H](C)O)[C@@H](C)CC)C(=O)N[C@@H](CCCNC(=N)N)C(=O)N1CCC[C@H]1C(=O)N[C@H](C(=O)NCC(=O)N[C@@H](CCCNC(=N)N)C(=O)N[C@@H](Cc1ccccc1)C(N)=O)C(C)C,.,.,.,.,.,10.8%
